According to PubChem BioAssay (Tox21):
Where “and” joins values, the source holds several entries; their conditions need not be identical. Equal values may be shown once. Inconclusive results are not listed. Where a call stands in place of a potency, no number is given. More than one record can exist for a structure, and the calls need not agree. Calls of active or inactive are those of the source. Calls follow the shape of the dose curve; as a rule, active = well fitted cell-killing curve with a large enough effect in the repeat runs; inconclusive = weak or mixed curves; inactive = no such curve, though single readings can be large or run the other way.

assay: qHTS assay to identify small molecule agonists of the peroxisome proliferator-activated receptor delta (PPARd) signaling pathway - cell viability counter screen (AID 743211); conditions: PPARd-bla HEK293H viability, CellTiter-Glo luminescence, 17 h; series mostly up to 62.6 µM; activity change, negative = cytotoxicity: at the top concentration; also: nearly all actives have a fitted effect of over 55% in size
Excerpt: U.S. Tox21 Program National Center for Advancing Translational Sciences [NCATS] NIH Chemical Genomics Center [NCGC] U.S. Environmental Protection Agency [EPA] National Institutes of Environmental Health Sciences [NIEHS] National Toxicology Program [NTP] U.S. Food and Drug Administration [FDA] Tox21 Assay Overview: The peroxisome proliferator-activated receptors (PPARs) are lipid-activated transcription factors of the nuclear receptor superfamily with three distinct subtypes namely PPAR alpha, PPAR delta (PPARd) and PPAR gamma. All these subtypes heterodimerizes with Retinoid X receptor (RXR) and have different physiological functions. […] To identify the compounds that activate PPAR-delta signaling, GeneBLAzer PPAR delta UAS-bla HEK293H cell line (Invitrogen, Carlsbad, CA, USA) containing a beta-lactamase reporter gene under the control of an Upstream Activator Sequence (UAS) was used to screen the Tox21 compound library. The cytotoxicity of the Tox21 compound library against the PPARd-bla cell line was tested in parallel by measuring the cell viability using CellTiter-Glo assay (Promega, Madison, WI) in the same wells.
Tox21 Assay Protocol Summary: PPARd-bla cells were dispensed at 3000 cells/6uL/well in 1536-well black wall/clear bottom plates using a Multidrop Combi (Thermo Fisher Scientific, Waltham, MA) dispenser. After the assay plates were incubated at 37 C and 5% CO2 for 5 h, 23 nL of compounds dissolved in DMSO, positive controls or DMSO only was transferred to the assay plate by a Pintool station (Kalypsys, San Diego, CA). The assay plates were incubated at 37C for 17 h. After 1 uL of LiveBLAzerTM B/G FRET substrate was added using a Bioraptr Flying Reagent Dispenser (FRD) workstation (Beckman Coulter, Indianapolis, IN, USA), the plates were incubated at room temperature for 2 h, and fluorescence intensity was measured by an Envision plate reader (PerkinElmer, Shelton, CT). For cell viability readout that measures cytotoxicity, 3 ul/well of CellTiter-Glo reagent was added into the assay plates using a Bioraptr FRD. After 30 min incubation at room temperature, the luminescence intensity in the plates was measured using a ViewLux plate reader (PerkinElmer).
Potency is read from the fitted curve at half-maximal effect.

| Structure (SMILES) | Potency | activity change, negative = cytotoxicity |
| --- | --- | --- |
| CN(C)[C@@H]1C(=O)C(C(N)=O)=C(O)[C@@]2(O)C(=O)C3=C(O)c4c(O)cccc4[C@@](C)(O)[C@H]3[C@H](O)[C@@H]12 | inactive |  |
| Cc1cc(Cl)ccc1N | inactive |  |
| CNC | inactive |  |
| CCCC[n+]1ccccc1 | inactive |  |
| CC(=O)O | inactive |  |
| O=S(=O)(O)O | inactive |  |
| CCC[N+]1(C)CCCC1 | inactive |  |
| CCCCCC[n+]1ccccc1 | 55.5 µM (active) and 55.3 µM (active) and inactive |  |
| CCCCCCCCn1cc[n+](C)c1 |  | -1.68% (inactive) |
| COP(=O)(OC)C(O)C(Cl)(Cl)Cl (stereo not given) | inactive |  |
| CCC[N+]1(C)CCCCC1 | inactive |  |
| O=[N+]([O-])O | inactive |  |
| CC[N+](CC)(CC)CC | inactive |  |
| OCCOc1ccccc1 | inactive |  |
| CCNc1nc(Cl)nc(NCC)n1 | inactive |  |
| Nc1ccc(-c2ccc(N)c(Cl)c2)cc1Cl |  | 2.03% [at 81.1 µM] (inactive) |
| Cc1cc(-c2ccc(N)c(C)c2)ccc1N | inactive |  |
| C=CCOC(Cn1ccnc1)c1ccc(Cl)cc1Cl (stereo not given) | 49 µM (active) and inactive |  |
| CC(Cl)(Cl)C(=O)O | inactive |  |
| CCOP(=S)(OCC)Oc1ccc2c(C)c(Cl)c(=O)oc2c1 | inactive |  |

| Structure (SMILES) | Potency | activity change, negative = cytotoxicity |
| --- | --- | --- |
| CCCCCCn1cc[n+](C)c1 | inactive |  |
| N#CS | inactive |  |
| CC[N+]1(C)CCCC1 | inactive |  |
| O=C(O)C(Cl)Cl | inactive |  |
| CCCC[N+]1(C)CCCC1 | inactive |  |
| CCCCCCCCCCCCCC[P+](CCCCCC)(CCCCCC)CCCCCC | 7.8 µM (active) and 2.47 µM (active) and 61.6 nM (active) |  |
| CCCC[n+]1cccc(C)c1 | inactive |  |
| Oc1ccccc1-c1ccccc1 | inactive |  |
| COP(=O)(OC)OC=C(Cl)Cl | inactive |  |
| O=c1[nH]c(=O)n(Cl)c(=O)n1Cl | inactive |  |
| C1CCC(NC2CCCCC2)CC1 | inactive |  |
| CCCC[n+]1ccccc1C | inactive |  |
| CCCC[N+]1(C)CCCCC1 | inactive |  |
| CCCCCCCCCCCCOS(=O)(=O)O | 38.9 µM (active) and inactive |  |
| CCCCn1cc[n+](C)c1C | inactive |  |
| CC(=O)[O][Hg][c]1ccccc1 | 611 nM (active) and 977 nM (active) and 2.98 µM (active) |  |
| COc1ccc(N)cc1 | inactive |  |
| Nc1ccc(Cl)cc1 | inactive |  |
| O=C(O)COc1ccc(Cl)cc1Cl | inactive |  |
| CCCCCCCCCCCC(=O)O | inactive |  |
